DT40 TDP1 CPT: qHTS for Inhibitors of human tyrosyl-DNA phosphodiesterase 1 (TDP1): qHTS in cells in presence of CPT; chicken DT40 Tdp1-/-;hTDP1 cells + 20 nM CPT, ATP luminescence, 48 h; Potency, µM (top dose mostly 46.2 µM), inactives show top-dose activity change, negative = growth inhibition, most hits filed as inhibitors; 12% of 420,000 active; AID 686979, 2013; note: nearly all actives have a fitted effect of over 55% in size
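Chicken DT40 Tdp1-/- cells complemented with human TDP1, 400 cells/well, exposed to compounds plus 20 nM camptothecin for at least 48 h at 37 C; viability read as ATP content by CellTiter-Glo luminescence.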
RORgamma inh: qHTS for inhibitors of ROR gamma transcriptional activity; Nuclear receptor ROR-gamma (Mus musculus), P51450; Drosophila S2 Gal4-RORgamma UAS-luciferase reporter, 20 h; Potency, µM (top dose mostly 53.6 µM), inactives show top-dose activity change, negative = inhibition, usual class: inhibitors; 5.4% of 310,000 active; AID 2551, 2010; note: nearly all actives have a fitted effect of over 60% in size
Target sequence (P51450 whole entry, looked up, the tested form may be a part): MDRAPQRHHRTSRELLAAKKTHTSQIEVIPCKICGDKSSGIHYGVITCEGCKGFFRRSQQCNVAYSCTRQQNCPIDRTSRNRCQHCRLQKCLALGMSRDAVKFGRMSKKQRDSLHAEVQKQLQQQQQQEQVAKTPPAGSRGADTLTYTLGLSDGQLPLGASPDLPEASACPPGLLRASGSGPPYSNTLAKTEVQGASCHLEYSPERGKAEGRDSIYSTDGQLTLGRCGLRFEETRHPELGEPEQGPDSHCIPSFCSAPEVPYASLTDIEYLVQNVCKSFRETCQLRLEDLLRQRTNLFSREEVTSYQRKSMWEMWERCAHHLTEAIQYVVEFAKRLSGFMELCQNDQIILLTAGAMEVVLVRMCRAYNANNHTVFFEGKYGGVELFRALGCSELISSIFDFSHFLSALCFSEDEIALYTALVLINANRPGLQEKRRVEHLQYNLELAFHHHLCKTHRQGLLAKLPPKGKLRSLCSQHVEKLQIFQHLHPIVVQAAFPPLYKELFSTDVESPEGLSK
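Drosophila Schneider cells stably carrying a metallothionein-driven Gal4 DBD–ROR gamma fusion and a UAS-Photinus luciferase reporter were exposed to compound for 1 hr, then induced with copper sulfate (700 uM final) for 20 hr at ambient temperature before luminescence reading.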
Gal4-VP16 FLuc: VP16 counterscreen qHTS for inhibitors of ROR gamma transcriptional activity. AID 2546, 2010. Potency, µM (doses to about 53.6 µM), for the others: top-dose activity, negative = inhibition, most hits filed as inhibitors. Drosophila S2 Gal4-VP16 UAS-luciferase, luminescence, 20 h. 3.5% of 310,000 active;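 note: Gal4-VP16 expression switched on by copper sulfate through the metallothionein promoter; nearly all actives have a fitted effect of over 50% in size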
DT40 TDP1 no CPT: qHTS for Inhibitors of human tyrosyl-DNA phosphodiesterase 1 (TDP1): qHTS in cells in absence of CPT; Potency, µM (titrated, usually from 46.2 µM), without a hit: at the top dose activity change, negative = growth inhibition, actives largely listed as inhibitors; 15% of 420,000 active; DT40 Tdp1-/- hTDP1 cells, no CPT, ATP luminescence, 48 h; note: nearly all actives have a fitted effect of over 55% in size
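Seeded 400 DT40-hTDP1 cells/well (vehicle DMSO, no 20 nM CPT); pinned compounds; ≥48 hr at 37 °C; CellTiter-Glo luminescence as viability measure.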
TDP1 block: qHTS Assay for Inhibitors of Tyrosyl-DNA Phosphodiesterase (TDP1) | Tyrosyl-DNA phosphodiesterase 1 (Homo sapiens), Q9NUW8 | recombinant TDP1, AlphaScreen DNA substrate cleavage | Potency, µM (titrated, usually from 130 µM), without a hit: at the top dose activity change, negative = inhibition, most hits filed as inhibitors | 0.28% of 350,000 active | AID 485290, 2010; note: nearly all actives have a fitted effect of over 40% in size
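AlphaScreen read-out: signal falls as enzyme removes the 3' tyrosine-FITC from a 5'-biotinylated DNA oligo (15 nM, 5 min, RT). Enzyme was E. coli-made recombinant Tdp1 at 1 nM, exposed to compound for 15 min beforehand; beads 10 ug/ml, 10 min.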
* = called active by the depositor; ? = inconclusive; / = no result shown; [ ] = dose if it differs, or a comment. The list is not random: actives were taken first. Their share in the collection is about 19%. Calls come from the whole dose curve; as a rule, active = well fitted curve in the direction sought with a large enough effect; inconclusive = small, poorly fitted or top-dose-only effect, or another doubt; inactive = no such curve, though single readings can be large; an effect the other way counts as inactive or inconclusive. % is set by controls: 0 for no effect and ±100 for the full control effect; potency is the fitted concentration of half-maximal effect.

SMILES	DT40 TDP1 CPT	RORgamma inh	Gal4-VP16 FLuc	DT40 TDP1 no CPT	TDP1 block
CSc1ccccc1NC(=O)c1ccccn1	1.3µM*	0.447µM*	1.26µM*	2.06µM*	1.1%
CCOc1ccc(NC(=O)CSc2cn[nH]n2)cc1	-2.8%	/	/	-54.4%	?
Cc1cccc(-c2nc(SCC(=O)Nc3ccc4c(c3)OCO4)c(-c3ccccc3)[nH]2)c1	20.6µM*	/	/	?	10.0%
COc1ccc(CNC(=O)C2CCN(C(=O)c3ccc(-n4ccc5ccccc54)s3)CC2)cc1	10.3µM*	/	/	13µM*	-2.6%
C[C@H]1CN([C@@H](C)CO)C(=O)Cc2cc(NC(=O)CCC(F)(F)F)ccc2O[C@H]1CN(C)S(=O)(=O)c1ccc(F)cc1	7.31µM*	/	/	6.51µM*	0.6%
COc1ccc(-c2nc(SC(C)C(=O)NCC3CCCO3)n[nH]2)cc1 (stereo not given)	8.2µM*	/	/	9.2µM*	0.4%
CC(NC(=O)CN(C)Cc1cccc(F)c1)c1ccccc1 (stereo not given)	-8.4%	19.5%	-3.8%	1.0%	/
Cn1c(NC(=O)c2ccccc2)c(-c2cccs2)c(=O)c2ccccc21	14.6µM*	-1.0%	-3.3%	16.4µM*	2.3%
COc1ccc(NC(=O)CN(c2ccc([N+](=O)[O-])cc2)S(=O)(=O)c2ccccc2)c(OC)c1	?	-3.9%	-2.7%	?	-1.4%
CN(Cc1cccs1)c1ncnc2ccc(-c3ccc4c(c3)OCO4)cc12	/	/	/	/	-6.1%
CCc1nn(CC(=O)N2CCCCC2)c(=O)c2cc3occc3n12	-13.0%	/	/	-1.6%	-5.1%
CN(CC(O)COCc1ccccc1F)C1CCCCC1 (stereo not given)	-12.1%	-17.5%	-4.1%	-4.0%	0.0%
Cc1cc(NC(=O)c2ccc3c(c2)C(=O)N(C2CCCCC2)C3=O)no1	?	-12.4%	7.6%	14.6µM*	6.3%
Cc1nn2c(C)c(C(=O)Nc3ccccc3)cnc2c1-c1ccccc1	?	32.0%	6.9%	?	2.7%
CCOC(=O)C1=C(CC)Nc2ccccc2N=C1NC(=O)c1ccc(S(=O)(=O)N(C)C)cc1	7.31µM*	-12.8%	1.5%	5.8µM*	-2.0%
Cc1ccc2nc(-c3ccccc3)c(Cc3ccsc3)n2c1	14.6µM*	/	/	16.4µM*	/
O=C(CSc1ccc2nnc(-c3ccc(F)cc3)n2n1)N1CCOCC1	-10.9%	/	/	-6.8%	/
Nc1ccc(S(=O)(=O)NCC(=O)OC2CCOC2=O)cc1[N+](=O)[O-] (stereo not given)	-9.3%	/	/	-4.2%	25.1µM*
COc1cccc(/C=N/NC(=O)CSc2cccc3cccnc23)c1	?	8.91µM*	?	11.6µM*	/
O=C(Cn1c(=O)n(-c2ccc(Cl)cc2)c(=O)c2sc3ccccc3c21)NC1CCCC1	13µM*	/	/	18.4µM*	6.4%
CCOC(=O)CSc1ccc2nnc(CCNS(=O)(=O)c3ccc(C)cc3)n2n1	-14.5%	13.7%	-8.7%	2.8%	2.3%
CS(=O)(=O)N(CC(=O)N1CCOCC1)c1cccc(F)c1	9.8%	0.5%	-19.0%	10.3%	/
CC1CC(C)CN(C(C)C(=O)Nc2cc(S(=O)(=O)N3CCCCC3)ccc2Cl)C1 (stereo not given)	?	/	/	14.6µM*	0.4%
CCC1CN(C(=O)Nc2cc(C)ccc2OC)c2cc(Cl)ccc2O1 (stereo not given)	?	/	/	-52.8%	0.0%
Cc1ccc(C)c(CN2CCCN(C(=O)Cn3ncc4c3-c3ccccc3OC4)C2)c1	13µM*	-18.9%	6.3%	16.4µM*	2.9%
SMILES	DT40 TDP1 CPT	RORgamma inh	Gal4-VP16 FLuc	DT40 TDP1 no CPT	TDP1 block
Cc1ccc(/C=C/c2ccc(=O)n(Cc3ccc(F)cc3)n2)cc1	?	20.9%	-2.9%	?	-8.2%
NC(=O)c1ccccc1NC(=O)C(c1ccccc1)c1ccccc1	?	/	/	29.1µM*	/
COc1cc(C)nc(N(Cc2ccccc2)S(=O)(=O)c2ccc(C)cc2)n1	?	?	-20.0%	18.4µM*	/
Cc1ccccc1NC(=S)c1ccc2ccccc2n1	?	?	6.31µM*	?	9.9%
Cc1c(NC(=O)c2cc3ccccc3o2)cccc1-c1nc2ccccc2o1	?	/	/	?	1.3%[12.3 µM]
C[C@H]1COC(=O)[C@H](Cc2ccc(F)cc2)CC/C=C/C[C@@H](CC(=O)N[C@@H](CO)Cc2ccccc2)C(=O)N1	11.6µM*	/	/	16.4µM*	1.2%
CCCN(CCC)C(=O)CSc1nc2sc3c(c2c(=O)n1-c1ccccc1)CCN(C(C)=O)C3	?	/	/	-26.1%	2.9%
Cc1cc(C(=O)O)cc(S(=O)(=O)Nc2ccccc2C(=O)NC(C)c2ccccc2)c1C (stereo not given)	-11.8%	-19.8%	0.9%	13.0%	4.1%
Cc1nc2ccc(NC(=S)NC3CCCCC3)cc2nc1C	-18.5%	5.01µM*	-6.6%[10 µM]	-5.2%	5.3%
COc1ccc(-c2cn[nH]c2-c2ccc(OCc3ccc([N+](=O)[O-])cc3)cc2O)cc1OC	?	?	?	20.6µM*	/
O=C(OCc1cccc([N+](=O)[O-])c1)c1cccnc1Cl	-2.4%	2.8%	4.5%	-5.3%	/
Cc1cc(C)cc(Oc2nc3c(C)cccn3c(=O)c2/C=C(\C#N)c2nc3ccccc3s2)c1	?	/	/	?	-1.1%
O=C(O)Cn1cnc2scc(-c3ccccc3)c2c1=O	-19.4%	-14.8%	-0.1%	-14.3%	4.8%
Cc1cc(C(=O)COC(=O)c2ccccc2O)c(C)n1Cc1cccs1	?	3.55µM*	7.08µM*	14.6µM*	6.8%
COc1ccc(Cl)cc1NC(=S)NCc1ccco1	-6.8%	17.8µM*	?	12.0%	4.8%
CCOC(=O)N1CCN(C2=C(NS(=O)(=O)c3ccccc3)C(=O)c3ccccc3C2=O)CC1	13µM*	-37.6%	-11.3%	?	12.6%
Cc1cc(OCC(=O)N2CCOCC2)ccc1NC(=O)c1ccccc1C	-17.2%	10µM*	?	-4.3%	4.0%
COc1cccc(C(=O)NC(C)C(c2cccs2)N2CCN(C)CC2)c1 (stereo not given)	?	?	-3.2%	-11.3%	1.1%
Cc1csc(-c2nc3ccccc3n2C(C(=O)NC(C)(C)C)c2ccccc2)c1 (stereo not given)	?	/	/	29.1µM*	/
O=[N+]([O-])c1ccc(Nc2nc(N/N=C/c3cccc(F)c3)nc(N3CCCC3)n2)cc1	6.51µM*	?	-29.5%	8.2µM*	8.2%
OCCNc1nc(-c2ccccc2)c2cc(Cl)ccc2n1	-2.9%	11.8%	-3.6%	-18.6%	-2.4%
Cc1cc(/C=C(\C#N)C(N)=O)c(C)n1-c1ccc(N2CCOCC2)c([N+](=O)[O-])c1	23.1µM*	1.2%	-7.3%	23.1µM*	6.9%
